# Reference: PubChem BioAssay AID1159580 (chemical genetic matrix, 2015)
# Several values for one entry are separate records, joined by “and”; a condition that tells them apart may be missing. Identical values can stand only once. Out of some 5,500 compounds screened, about 2,000 (36%) were called active. Roughly 18% stayed inconclusive and do not appear here. Cut-off read from the data, not from the text of the source: active = normalized growth mostly below about 0.91 (no sharp cut-off); inconclusive = no clear call, values can overlap the other calls; inactive = mostly above about 0.92. The list shows a part of the results. A structure can be active in one record and inactive in another.
# Assay: chemical genetic growth profiling, strain panel (AID 1159580);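 note: tested at 20 µM; growth read once vehicle control cultures reached saturation at 30 °C; 1 = growth at the plate median or of vehicle wells; lower values mean less growth of the strain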
# Settings: growth OD
smiles,measurement,setting,value
O=C(CCCN1CCC(O)(c2ccc(Cl)cc2)CC1)c1ccc(F)cc1,normalized growth,"S. cerevisiae deletion strains, locus YJR043C, strain POL32, stronger effect = lower value",0.93 (inactive)
same,normalized growth,"S. cerevisiae deletion strains, locus YJR066W, strain TOR1, stronger effect = lower value",0.939 (inactive)
same,normalized growth,"S. cerevisiae deletion strains, locus YJR075W, strain HOC1, stronger effect = lower value",0.819 (active)
same,normalized growth,"S. cerevisiae deletion strains, locus YKL009W, strain mrt4, stronger effect = lower value",0.963 (inactive)
same,normalized growth,"S. cerevisiae deletion strains, locus YKL068W, stronger effect = lower value",1.02 (inactive)
same,normalized growth,"S. cerevisiae deletion strains, locus YKL085W, strain MDH1 (second series), stronger effect = lower value",1.02 (inactive)
same,normalized growth,"S. cerevisiae deletion strains, locus YKL085W, strain MDH1, stronger effect = lower value",1.02 (inactive)
same,normalized growth,"S. cerevisiae deletion strains, locus YKL160W, strain elf1, stronger effect = lower value",0.904 (inactive)
same,normalized growth,"S. cerevisiae deletion strains, locus YKR001C, strain vps1, stronger effect = lower value",0.247 (active)
same,normalized growth,"S. cerevisiae deletion strains, locus YKR026C, strain gcn3, stronger effect = lower value",1.03 (inactive)
same,normalized growth,"S. cerevisiae deletion strains, locus YKR091W, strain srl3, stronger effect = lower value",1.03 (inactive)
same,normalized growth,"S. cerevisiae deletion strains, locus YLL001W, strain dnm1, stronger effect = lower value",0.958 (inactive)
same,normalized growth,"S. cerevisiae deletion strains, locus YLL026W, stronger effect = lower value",0.947 (inactive)
same,normalized growth,"S. cerevisiae deletion strains, locus YLL041C, strain sdh2, stronger effect = lower value",1.02 (inactive)
same,normalized growth,"S. cerevisiae deletion strains, locus YLR027C, strain aat2, stronger effect = lower value",0.911 (active)
same,normalized growth,"S. cerevisiae deletion strains, locus YLR039C, strain RIC1, stronger effect = lower value",1.39 [resistant] (active)
same,normalized growth,"S. cerevisiae deletion strains, locus YLR058C, strain SHM2, stronger effect = lower value",0.746 (active)
same,normalized growth,"S. cerevisiae deletion strains, locus YLR102C, strain apc9, stronger effect = lower value",1.02 (inactive)
same,normalized growth,"S. cerevisiae deletion strains, locus YLR113W, strain HOG1, stronger effect = lower value",1.03 (inactive)
same,normalized growth,"S. cerevisiae deletion strains, locus YLR221C, strain rsa3, stronger effect = lower value",0.923 (inactive)
same,normalized growth,"S. cerevisiae deletion strains, locus YLR258W, strain gsy2, stronger effect = lower value",0.938 (inactive)
same,normalized growth,"S. cerevisiae deletion strains, locus YLR262C, strain YPT6 (second series), stronger effect = lower value",0.893 (inactive)
same,normalized growth,"S. cerevisiae deletion strains, locus YLR262C, strain YPT6, stronger effect = lower value",1.37 (inactive)
same,normalized growth,"S. cerevisiae deletion strains, locus YLR268W, strain sec22, stronger effect = lower value",0.794 (active)
same,normalized growth,"S. cerevisiae deletion strains, locus YLR320W, strain mms22, stronger effect = lower value",0.49 (active)
same,normalized growth,"S. cerevisiae deletion strains, locus YLR330W, strain CHS5, stronger effect = lower value",0.849 (active)
same,normalized growth,"S. cerevisiae deletion strains, locus YLR342W, strain FKS1 (second series), stronger effect = lower value",0.726 (active)
same,normalized growth,"S. cerevisiae deletion strains, locus YLR342W, strain FKS1, stronger effect = lower value",1.01 (inactive)
same,normalized growth,"S. cerevisiae deletion strains, locus YLR357W, strain rsc2, stronger effect = lower value",1.19 [resistant] (active)
same,normalized growth,"S. cerevisiae deletion strains, locus YLR370C, strain arc18, stronger effect = lower value",0.965 (inactive)
same,normalized growth,"S. cerevisiae deletion strains, locus YLR371W, strain rom2, stronger effect = lower value",1 (inactive)
same,normalized growth,"S. cerevisiae deletion strains, locus YLR384C, strain iki3, stronger effect = lower value",0.999 (inactive)
same,normalized growth,"S. cerevisiae deletion strains, locus YLR418C, strain cdc73, stronger effect = lower value",0.496 (active)
same,normalized growth,"S. cerevisiae deletion strains, locus YML016C, strain PPZ1, stronger effect = lower value",0.915 (active)
same,normalized growth,"S. cerevisiae deletion strains, locus YML032C, strain rad52, stronger effect = lower value",0.82 (active)
same,normalized growth,"S. cerevisiae deletion strains, locus YML120C, strain ndi1, stronger effect = lower value",0.932 (inactive)
same,normalized growth,"S. cerevisiae deletion strains, locus YML124C, strain tub3, stronger effect = lower value",0.994 (inactive)
same,normalized growth,"S. cerevisiae deletion strains, locus YMR058W, strain fet3, stronger effect = lower value",0.821 (active)
same,normalized growth,"S. cerevisiae deletion strains, locus YMR078C, strain ctf18, stronger effect = lower value",1.01 (inactive)
same,normalized growth,"S. cerevisiae deletion strains, locus YMR125W, strain sto1, stronger effect = lower value",0.876 (active)
same,normalized growth,"S. cerevisiae deletion strains, locus YMR129W, stronger effect = lower value",1.03 (inactive)
same,normalized growth,"S. cerevisiae deletion strains, locus YMR205C, strain PFK2, stronger effect = lower value",0.949 (inactive)
same,normalized growth,"S. cerevisiae deletion strains, locus YMR223W, strain ubp8, stronger effect = lower value",0.8 (active)
same,normalized growth,"S. cerevisiae deletion strains, locus YMR231W, strain pep5, stronger effect = lower value",1.01 (inactive)
same,normalized growth,"S. cerevisiae deletion strains, locus YMR263W, strain SAP30, stronger effect = lower value",0.996 (inactive)
same,normalized growth,"S. cerevisiae deletion strains, locus YMR307W, strain GAS1, stronger effect = lower value",0.526 (active)
same,normalized growth,"S. cerevisiae deletion strains, locus YNL067W, strain RPL9B, stronger effect = lower value",0.844 (active)
same,normalized growth,"S. cerevisiae deletion strains, locus YNL071W, strain lat1, stronger effect = lower value",0.552 (active)
same,normalized growth,"S. cerevisiae deletion strains, locus YNL153C, strain GIM3, stronger effect = lower value",0.826 (active) and 0.893 (inactive)
same,normalized growth,"S. cerevisiae deletion strains, locus YNL175C, strain NOP13, stronger effect = lower value",0.664 (active)
same,normalized growth,"S. cerevisiae deletion strains, locus YNL183C, strain NPR1, stronger effect = lower value",0.971 (inactive)
same,normalized growth,"S. cerevisiae deletion strains, locus YNL197C, strain WHI3, stronger effect = lower value",0.997 (inactive)
same,normalized growth,"S. cerevisiae deletion strains, locus YNL209W, strain ssb2, stronger effect = lower value",0.933 (inactive)
same,normalized growth,"S. cerevisiae deletion strains, locus YNL224C, strain SQS1, stronger effect = lower value",1.04 (inactive)
same,normalized growth,"S. cerevisiae deletion strains, locus YNL233W, strain BNI4, stronger effect = lower value",0.751 (active)
same,normalized growth,"S. cerevisiae deletion strains, locus YNL248C, strain rpa49, stronger effect = lower value",0.818 (active)
same,normalized growth,"S. cerevisiae deletion strains, locus YNL250W, strain rad50, stronger effect = lower value",1 (inactive)
same,normalized growth,"S. cerevisiae deletion strains, locus YNL271C, strain bni1, stronger effect = lower value",1 (inactive)
same,normalized growth,"S. cerevisiae deletion strains, locus YNL298W, strain CLA4, stronger effect = lower value",1.02 (inactive)
same,normalized growth,"S. cerevisiae deletion strains, locus YNL307C, strain MCK1, stronger effect = lower value",0.815 (active)
same,normalized growth,"S. cerevisiae deletion strains, locus YNL322C, strain KRE1 (second series), stronger effect = lower value",1.11 [resistant] (active)
same,normalized growth,"S. cerevisiae deletion strains, locus YNL322C, strain KRE1, stronger effect = lower value",0.884 (active)
same,normalized growth,"S. cerevisiae deletion strains, locus YNR049C, strain mso1, stronger effect = lower value",1.04 (inactive)
same,normalized growth,"S. cerevisiae deletion strains, locus YNR052C, strain pop2, stronger effect = lower value",0.737 (active)
same,normalized growth,"S. cerevisiae deletion strains, locus YOL012C, strain htz1",1.18 (inactive)
same,normalized growth,"S. cerevisiae deletion strains, locus YOL147C, strain pex11, stronger effect = lower value",0.941 (inactive)
same,normalized growth,"S. cerevisiae deletion strains, locus YOR001W, strain rrp6, stronger effect = lower value",0.871 (active)
same,normalized growth,"S. cerevisiae deletion strains, locus YOR061W, strain CKA2, stronger effect = lower value",0.942 (inactive)
same,normalized growth,"S. cerevisiae deletion strains, locus YOR069W, strain VPS5, stronger effect = lower value",0.963 (inactive)
same,normalized growth,"S. cerevisiae deletion strains, locus YOR070C, strain gyp1, stronger effect = lower value",0.29 (active)
same,normalized growth,"S. cerevisiae deletion strains, locus YOR080W, strain dia2, stronger effect = lower value",0.969 (inactive)
same,normalized growth,"S. cerevisiae deletion strains, locus YOR083W, strain WHI5 (second series), stronger effect = lower value",0.977 (inactive)
same,normalized growth,"S. cerevisiae deletion strains, locus YOR083W, strain WHI5, stronger effect = lower value",0.944 (inactive)
same,normalized growth,"S. cerevisiae deletion strains, locus YOR106W, strain vam3, stronger effect = lower value",0.935 (inactive)
same,normalized growth,"S. cerevisiae deletion strains, locus YOR136W, strain idh2, stronger effect = lower value",0.98 (inactive)
same,normalized growth,"S. cerevisiae deletion strains, locus YOR144C, strain elg1, stronger effect = lower value",1 (inactive)
same,normalized growth,"S. cerevisiae deletion strains, locus YOR184W, strain ser1, stronger effect = lower value",0.847 (active)
same,normalized growth,"S. cerevisiae deletion strains, locus YOR231W, strain MKK1, stronger effect = lower value",0.991 (inactive)
same,normalized growth,"S. cerevisiae deletion strains, locus YOR265W, strain rbl2, stronger effect = lower value",0.974 (inactive)
same,normalized growth,"S. cerevisiae deletion strains, locus YOR270C, strain vph1, stronger effect = lower value",0.381 (active)
same,normalized growth,"S. cerevisiae deletion strains, locus YOR290C, strain snf2, stronger effect = lower value",0.843 (active)
same,normalized growth,"S. cerevisiae deletion strains, locus YOR316C, strain cot1, stronger effect = lower value",1.02 (inactive)
same,normalized growth,"S. cerevisiae deletion strains, locus YPL051W, strain arl3, stronger effect = lower value",0.789 (active)
same,normalized growth,"S. cerevisiae deletion strains, locus YPL078C, strain atp4, stronger effect = lower value",0.914 (inactive)
same,normalized growth,"S. cerevisiae deletion strains, locus YPL106C, strain sse1, stronger effect = lower value",1.17 [resistant] (active)
same,normalized growth,"S. cerevisiae deletion strains, locus YPL240C, strain hsp82, stronger effect = lower value",1 (inactive)
same,normalized growth,"S. cerevisiae deletion strains, locus YPL241C, strain CIN2, stronger effect = lower value",0.89 (active) and 0.969 (inactive)
same,normalized growth,"S. cerevisiae deletion strains, locus YPL256C, strain CLN2, stronger effect = lower value",0.99 (inactive)
same,normalized growth,"S. cerevisiae deletion strains, locus YPR119W, strain clb2, stronger effect = lower value",1.04 (inactive)
same,normalized growth,"S. cerevisiae deletion strains, locus YPR141C, strain kar3, stronger effect = lower value",1.04 (inactive)
same,normalized growth,"S. cerevisiae deletion strains, locus YPR163C, strain tif3, stronger effect = lower value",0.575 (active)
same,normalized growth,"S. cerevisiae deletion strains, locus YPR167C, strain met16, stronger effect = lower value",0.942 (inactive)
same,normalized growth,"S. cerevisiae deletion strains, strain wtn01, stronger effect = lower value",0.776 (active)
same,normalized growth,"S. cerevisiae strains, strain wild type, stronger effect = lower value",0.833 (active)
